JMJD2A Tudor – blocks the human JMJD2A Tudor domain | O75164 | AlphaScreen JMJD2A-Tudor / H3K4me3 peptide binding | Potency, µM (highest dose often 114 µM), inactives show top-dose activity change, negative = inhibition, actives largely listed as inhibitors | 390,000 compounds, 4.4% hits | AID 504339; also: % is scaled to controls: 0 for no effect and ±100 for the full control effect; nearly all actives have a fitted effect of over 50% in size
BAZ2B inh – blocks human BAZ2B | Potency, µM (titrated, usually from 114 µM), for inactives: at the highest dose activity change, negative = inhibition, most hits filed as inhibitors | AlphaScreen BAZ2B-H3K14Ac peptide displacement | 360,000 compounds, 4.4% hits | Q9UIF8; also: % is scaled to controls: 0 for no effect and ±100 for the full control effect; nearly all actives have a fitted effect of over 60% in size
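Compounds, titrated to a top concentration of 110 uM, were incubated 30 min at room temperature with preformed BAZ2B/acetyl-K14 H3 peptide complex (50 nM each). Proximity signal was measured by AlphaScreen after 20 min with beads.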
HP1b chromo inh – inhibitors of HP1-beta chromodomain binding to methylated histone tails. P83916. AlphaScreen HP1-beta / biotin-H3K9me3 peptide binding. Potency, µM (highest dose often 114 µM), for the others: at the highest dose activity change, negative = inhibition, most hits filed as inhibitors. 390,000 compounds, 0.56% hits. AID 540317; also: nearly all actives have a fitted effect of over 70% in size
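AlphaScreen: HP1-beta (50 nM) preformed 30 min with biotin-H3(1-18)K9me3 peptide (50 nM) in PBS pH 7.4, 0.01% Tween-20. Compound added for 30 min at RT, then streptavidin donor/nickel chelate acceptor beads (10 ug/mL) for 30 min.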
G9a inh – inhibitors of human histone lysine methyltransferase G9a; Q96KQ7; G9a H3K9 monomethylation, AlphaScreen, 2 h; Potency, µM (highest dose often 102 µM), for the others: at the top dose activity, negative = inhibition, usual class: inhibitors; 350,000 compounds, 8.8% hits; AID 504332; also: % is scaled to controls: 0 for no effect and ±100 for the full control effect; nearly all actives have a fitted effect of over 75% in size
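AlphaScreen read-out: biotin-H3K9 peptide (500 nM) methylation by 20 nM enzyme with 20 uM SAM, 2 h at room temperature after 15 min compound preincubation; anti-monomethyl H3K9 antibody plus donor/acceptor beads, 10 min dark.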
L3MBTL1 inh – blocks human L3MBTL1. AlphaScreen L3MBTL1–H3K9me1 peptide binding. Q9Y468. Potency, µM (titrated, usually from 57.1 µM), for inactives: at the highest dose activity, negative = inhibition, usual class: inhibitors. 230,000 compounds, 0.66% hits; also: % is scaled to controls: 0 for no effect and ±100 for the full control effect; nearly all actives have a fitted effect of over 60% in size
Target sequence (Q9Y468 whole entry, looked up): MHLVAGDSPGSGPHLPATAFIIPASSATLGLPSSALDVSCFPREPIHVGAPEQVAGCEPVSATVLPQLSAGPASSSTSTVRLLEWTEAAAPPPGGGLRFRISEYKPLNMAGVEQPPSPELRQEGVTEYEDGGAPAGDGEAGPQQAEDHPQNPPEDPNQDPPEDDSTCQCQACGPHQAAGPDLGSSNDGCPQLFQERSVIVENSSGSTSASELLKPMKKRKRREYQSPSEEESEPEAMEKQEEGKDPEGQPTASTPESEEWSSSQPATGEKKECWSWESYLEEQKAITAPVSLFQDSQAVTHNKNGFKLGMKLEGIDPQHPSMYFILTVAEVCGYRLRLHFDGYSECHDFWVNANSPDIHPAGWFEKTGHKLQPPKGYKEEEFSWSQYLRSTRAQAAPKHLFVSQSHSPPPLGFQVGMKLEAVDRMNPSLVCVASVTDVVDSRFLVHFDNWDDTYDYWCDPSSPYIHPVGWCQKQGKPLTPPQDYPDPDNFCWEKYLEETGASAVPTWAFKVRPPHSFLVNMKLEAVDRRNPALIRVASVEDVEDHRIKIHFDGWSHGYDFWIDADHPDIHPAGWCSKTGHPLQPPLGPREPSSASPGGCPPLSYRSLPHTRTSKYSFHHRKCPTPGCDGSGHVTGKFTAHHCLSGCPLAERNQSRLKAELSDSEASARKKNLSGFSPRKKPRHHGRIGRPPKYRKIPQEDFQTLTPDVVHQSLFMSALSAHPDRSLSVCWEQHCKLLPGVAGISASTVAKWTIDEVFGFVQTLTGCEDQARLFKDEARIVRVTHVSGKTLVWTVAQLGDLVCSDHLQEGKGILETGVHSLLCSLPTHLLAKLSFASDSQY
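L3MBTL1 (50 nM) pre-complexed 30 min with biotinylated H3(1-15)K9me1 peptide (75 nM), then compounds added for 30 min at room temperature; AlphaScreen streptavidin donor/nickel chelate acceptor beads (10 ug/mL final) read after 30 min dark incubation.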
Starred values were filed as active, the others as inactive; [ ] = another dose, or the depositor's remark. An excerpt weighted towards active compounds, which were near 11% of everything screened. Calls follow the shape of the dose curve; as a rule, active = well fitted inhibition curve with a large enough effect; inconclusive = small, poorly fitted or top-dose-only effect; inactive = no such curve, though single readings can be large or run the other way. Potency is read from the fitted curve at half-maximal effect.

Screening Cc1cc(C)c(C(=O)CSc2nnc(C)c(=O)[nH]2)cc1C returned JMJD2A Tudor -5%, BAZ2B inh -14%, HP1b chromo inh 31%, G9a inh 40µM* and L3MBTL1 inh 22%.
Screening COc1ccc(N2C(=O)CN=C2Nc2nc(C)cc(C)n2)cc1 returned JMJD2A Tudor 45µM*, BAZ2B inh 5%, HP1b chromo inh 7%, G9a inh -18%[12.7 µM] and L3MBTL1 inh -1%.
For CCC(C)c1ccc(OCCCCN2CCOCC2)cc1 (stereo not given) the results were JMJD2A Tudor 35µM*, BAZ2B inh 50µM*, HP1b chromo inh inconclusive and G9a inh 10µM*.
`Cc1cc(=O)oc2cc(OCC(=O)NCCc3nc4ccccc4[nH]3)ccc12` gave JMJD2A Tudor -13%, BAZ2B inh 3%, HP1b chromo inh 15% and G9a inh 50µM*.
Screening O=C(CSc1n[nH]c(=O)[nH]c1=O)c1cccc([N+](=O)[O-])c1 returned JMJD2A Tudor -28%, BAZ2B inh inconclusive, HP1b chromo inh 50% and G9a inh 32µM*.
For Cc1ccc(S(=O)(=O)CCC(=O)Nc2sccc2C#N)cc1 the results were JMJD2A Tudor 0%, BAZ2B inh 9%, HP1b chromo inh 31%, G9a inh 25µM* and L3MBTL1 inh 10%.
For COc1ccc(C)cc1-n1nnc(C(=O)Nc2cccc(SC)c2)c1C the results were JMJD2A Tudor -8%, BAZ2B inh -8%, HP1b chromo inh 19% and G9a inh -32%[59 µM].
For COC(=O)c1ccc2c(c1)N(CC(=O)Nc1cccc(C(F)(F)F)c1)C(=O)c1ccccc1S2 the results were JMJD2A Tudor -15%, BAZ2B inh -3%, HP1b chromo inh 13%[57 µM] and G9a inh 9%[59 µM].
O=C(CCCn1c(=O)c2ccccc2n(Cc2ccc(F)cc2Cl)c1=O)NCCc1ccc(Cl)cc1 was read as JMJD2A Tudor 0%, BAZ2B inh 11%, HP1b chromo inh 47% and G9a inh -4%[59 µM].
For COc1ccc(CNS(=O)(=O)c2cn(C)c(=O)n(C)c2=O)cc1 the results were JMJD2A Tudor 3%, BAZ2B inh -1% and HP1b chromo inh 16%.
CC1(C)CC2CC(C)(CN2CC(O)c2ccccc2)C1 (stereo not given) was read as JMJD2A Tudor 5.6µM*, BAZ2B inh inconclusive, HP1b chromo inh -25% and G9a inh 22µM*.
CCN(CC)c1ccc(NC(=O)C2CC(=O)N(Cc3ccccc3)C2)cc1 (stereo not given) was read as JMJD2A Tudor 56µM*, BAZ2B inh 45µM*, HP1b chromo inh inconclusive, G9a inh 11µM* and L3MBTL1 inh 32µM*.
`CCC(C)N=C1Sc2nc3ccc(C)cc3cc2CN1CCOC` (stereo not given) gave JMJD2A Tudor 45µM*, BAZ2B inh -19%, HP1b chromo inh -10%, G9a inh 5µM* and L3MBTL1 inh 15%.
For COc1cc2c(cc1OC)C(COc1ccccc1OC)N(C(=O)COc1ccc(Cl)cc1)CC2 (stereo not given) the results were JMJD2A Tudor -32%, BAZ2B inh -23%, HP1b chromo inh 17% and G9a inh -35%[59 µM].
Screening O=C(CCSCCC(=O)NCc1ccco1)NCc1ccco1 returned JMJD2A Tudor 20µM*, BAZ2B inh 56µM*, HP1b chromo inh inconclusive, G9a inh inconclusive and L3MBTL1 inh inconclusive.
For COc1ccc(NC(=O)Nc2c(SC)nsc2SC)cc1 the results were JMJD2A Tudor 5%[11.4 µM], BAZ2B inh -2%, HP1b chromo inh 19%, G9a inh 40µM* and L3MBTL1 inh 2%.
For CCOC(=O)c1ccc(NC(=O)CSc2nnc(CNc3ccc(C)cc3)n2C)cc1 the results were JMJD2A Tudor -19%, BAZ2B inh 13%, HP1b chromo inh 58%, G9a inh -2%[59 µM] and L3MBTL1 inh -2%.
For O=C(/C=C/c1ccco1)c1cccnc1 the results were JMJD2A Tudor inconclusive, BAZ2B inh -33%, HP1b chromo inh 0% and G9a inh 40µM*.
`O=C(NCc1ccccn1)c1ccc(/C=N/O)nc1` gave JMJD2A Tudor 18µM*, BAZ2B inh 45µM*, HP1b chromo inh 23%, G9a inh -5% and L3MBTL1 inh -4%.
Screening CCc1ccc(S(=O)(=O)c2nnn3c2nc(Nc2cccc(C)c2C)c2sccc23)cc1 returned JMJD2A Tudor -11%, BAZ2B inh -9%, HP1b chromo inh 32% and G9a inh 3%[59 µM].
O=C(CO)N/N=C/c1ccccc1F was read as JMJD2A Tudor -8%, BAZ2B inh 2%, HP1b chromo inh 33%, G9a inh 25% and L3MBTL1 inh -1%.
Cc1cc(C)n2c(Nc3ccccc3)c(-c3ccc(C)o3)nc2n1 was read as JMJD2A Tudor -33% and HP1b chromo inh 6%.
Screening O=C(O)/C=C/C(=O)c1ccc2c(c1)NC(=O)CO2 returned JMJD2A Tudor -12%, BAZ2B inh -7%, HP1b chromo inh -21%, G9a inh 3.2µM* and L3MBTL1 inh -5%.
`CCn1c(SCC(=O)NCc2ccco2)nc2c(c1=O)SC(C)C2` (stereo not given) gave JMJD2A Tudor -33%, BAZ2B inh -7%, HP1b chromo inh 5%, G9a inh 14µM* and L3MBTL1 inh -2%.
Cc1ccc(C(=O)NCC(c2cccs2)S(=O)(=O)c2cccs2)cc1C (stereo not given) was read as JMJD2A Tudor -6%, BAZ2B inh 3%, HP1b chromo inh 32% and G9a inh 1%[59 µM].
C/C(=N\NC(=O)c1cccs1)c1cccnc1 was read as JMJD2A Tudor 18µM*, HP1b chromo inh -10% and G9a inh -8%.
For CCS(=O)(=O)c1ncc(Cl)c(C(=O)Nc2ccc(S(=O)(=O)N(C)c3ccccc3)cc2)n1 the results were JMJD2A Tudor -22%, BAZ2B inh inconclusive, HP1b chromo inh 1%[57 µM] and G9a inh 40µM*.
Cc1c(O)c(CN2CCCC2)cc2c1oc(=O)c1ccccc12 was read as JMJD2A Tudor inconclusive, BAZ2B inh 7%, HP1b chromo inh 12%, G9a inh 22µM* and L3MBTL1 inh 6%.
For CCOC(=O)c1noc2nc(C)n(CC(=O)Nc3cc(Cl)ccc3OC)c(=O)c12 the results were JMJD2A Tudor -18%, BAZ2B inh -3%, HP1b chromo inh 23%[57 µM] and G9a inh 14%[59 µM].
`O=C(c1ccc2c3c(cccc13)CC2)C1CCCN(Cc2cccnc2)C1` (stereo not given) gave JMJD2A Tudor inconclusive, BAZ2B inh 45µM*, HP1b chromo inh -3%[57 µM] and L3MBTL1 inh -8%.
`COc1ccc(CNCCNC(=O)c2cccs2)c(OC)c1OC` gave JMJD2A Tudor 22µM*, BAZ2B inh 56µM*, HP1b chromo inh -22%, G9a inh 14µM* and L3MBTL1 inh 3%.
CCOC(=O)Cn1c(=O)n(C2CCCCC2)c2nc(-c3cccc(C)c3)nc(C(N)=O)c21 was read as JMJD2A Tudor -4%, BAZ2B inh 5%, HP1b chromo inh 26%[57 µM] and G9a inh -3%[59 µM].

Screening results deposited in PubChem BioAssay by National Center for Advancing Translational Sciences (NCATS).
